This is a sample that favours compounds with a hit; in the whole collection about 1.5% have one here.
NadD block – NadD (S. aureus) enzyme inhibition; inhibition, % at 20 µM; 0.78% of 360,000 active; AID 602399; purified NadD enzyme, colorimetric absorbance read-out; in the data active = inhibition above about 26%
Neddylation inh – inhibitors of human cullin neddylation | P61081+Q13564 | TR-FRET cullin neddylation, biochemical | inhibition, % at 25 µM | 0.58% of 360,000 active; in the data active = inhibition above about 36%
Target sequence (P61081 whole entry, looked up): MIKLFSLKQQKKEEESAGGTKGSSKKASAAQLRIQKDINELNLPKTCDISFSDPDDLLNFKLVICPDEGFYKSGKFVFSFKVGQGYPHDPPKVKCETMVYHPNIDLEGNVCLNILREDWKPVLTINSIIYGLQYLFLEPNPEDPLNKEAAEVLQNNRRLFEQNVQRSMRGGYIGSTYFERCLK
Target sequence (Q13564 whole entry, looked up): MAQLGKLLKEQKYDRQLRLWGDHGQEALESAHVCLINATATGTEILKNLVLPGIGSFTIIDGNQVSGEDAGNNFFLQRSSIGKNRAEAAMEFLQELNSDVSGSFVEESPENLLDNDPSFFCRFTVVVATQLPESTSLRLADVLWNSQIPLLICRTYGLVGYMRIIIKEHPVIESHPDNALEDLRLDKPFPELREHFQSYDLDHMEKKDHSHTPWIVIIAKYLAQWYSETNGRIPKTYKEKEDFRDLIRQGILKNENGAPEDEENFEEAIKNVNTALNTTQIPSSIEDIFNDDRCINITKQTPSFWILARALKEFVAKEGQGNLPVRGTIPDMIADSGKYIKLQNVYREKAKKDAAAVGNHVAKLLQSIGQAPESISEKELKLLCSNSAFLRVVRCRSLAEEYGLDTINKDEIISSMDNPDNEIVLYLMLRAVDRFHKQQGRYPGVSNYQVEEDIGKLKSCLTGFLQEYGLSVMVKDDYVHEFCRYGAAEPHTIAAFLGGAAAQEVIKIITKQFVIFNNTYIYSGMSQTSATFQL
NPR2 activator – GC-B (human) receptor activation | P20594 | HEK293-GC-B cells, CNP EC30, cGMP TR-FRET; 0% at EC30 CNP, 100% saturating CNP | activation, % at 10 µM | 0.11% of 370,000 active;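 active = activation at 10 µM reaching about 35% in either raw or pattern-adjusted values, limit read from the data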
NPR1 activator – GC-A (human) enzyme activation; HEK293 GC-A cells, cGMP TR-FRET, EC30 ANP; 0% at EC30 ANP, 100% saturating ANP; 0.14% of 370,000 active; P16066; activation, % at 10 µM; in the data active = activation above about 40%
Neddyl inh conf – cullin neddylation inhibition, confirmation | TR-FRET cullin neddylation biochemical assay | calls only at 25 µM | 13% of 1,800 active | AID 652217 | shares compounds with Neddylation inh; in the data active = inhibition above about 40%;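 also: neddylation substrate is the cullin 1 ring ligase complex with SKP2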
An asterisk follows results filed as active.

Results for O=C(NC(=S)NNC(=O)c1cnccn1)c1ccc(Cl)cc1 ?
NadD block: 0; Neddylation inh: 55*; NPR2 activator: -6; NPR1 activator: 1

Results for COc1cccc(C2NC(=O)c3ccccc3O2)c1OC (configuration not stated) ?
NadD block: 2; Neddylation inh: 18; NPR2 activator: 10; NPR1 activator: 2

How did Clc1ccccc1N1CCN(C2=Nc3ccccc3Sc3ccccc32)CC1 do in these assays?
NPR2 activator: -3; NPR1 activator: 0

How did Nc1ccc(O)cc1C(=O)OCC(=O)c1ccc(C2CCCCC2)cc1 do in these assays?
NadD block: 6; Neddylation inh: 40*; NPR2 activator: -10; NPR1 activator: 1

What do the screens show for `Cc1nc(N2CCN(S(=O)(=O)c3ccc(F)cc3)CC2)c2c(C)c(C)sc2n1`?
NadD block: -6; Neddylation inh: -17; NPR2 activator: 3; NPR1 activator: -1

Results for COC(=O)C1=C(C)NC(=O)/C1=C\c1cc(C)n(-c2cccc(C)c2)c1C ?
NadD block: 32*; Neddylation inh: -6; NPR2 activator: -2; NPR1 activator: 1

Results for Nc1ccc2oc3ccccc3c2c1 ?
NadD block: -3; Neddylation inh: 42*; NPR2 activator: 0; NPR1 activator: 1; Neddyl inh conf: inactive

How did O=C(N/N=C/c1ccc2cccnc2c1)c1nc2ccccc2c(=O)[nH]1 do in these assays?
NadD block: 2; Neddylation inh: 46*; NPR2 activator: -5; NPR1 activator: -2; Neddyl inh conf: inactive

What do the screens show for `Cc1noc(C)c1S(=O)(=O)N(C)C[C@@H]1OCc2cnnn2CCCC(=O)N([C@@H](C)CO)C[C@@H]1C`?
NPR2 activator: -3; NPR1 activator: 1

What do the screens show for `CCOc1ccc(-n2c(O)c(/C=N/NC(=O)C3COc4ccccc4O3)c3ccccc3c2=O)cc1` (configuration not stated)?
NadD block: 23; Neddylation inh: 42*; NPR2 activator: 1; NPR1 activator: 6; Neddyl inh conf: inactive

Results for COC(=O)c1cc(OC)c(OC)c(OC)c1N ?
NadD block: -1; Neddylation inh: 38*; NPR2 activator: 4; NPR1 activator: 4; Neddyl inh conf: inactive

How did COC(=O)c1cc(NCc2ccc3c(c2)OCO3)ccc1N1CCOCC1 do in these assays?
NadD block: 5; Neddylation inh: 29; NPR2 activator: 5; NPR1 activator: 2

How did CCCCCCCC(=O)N[C@H]1CC[C@@]23CCCN2C(=O)CCC[C@H]3[C@H]1C do in these assays?
NPR2 activator: -5; NPR1 activator: 0

How did C[C@@H]1CN([C@@H](C)CO)C(=O)CCCn2cc(nn2)CO[C@H]1CN(C)C(=O)Nc1cccc(C(F)(F)F)c1 do in these assays?
NPR2 activator: 2; NPR1 activator: 1

What do the screens show for `Cc1cccn2c(=O)c3cc(C(=O)N4CCCC(C)C4)sc3nc12` (configuration not stated)?
NadD block: 1; Neddylation inh: 54*; NPR2 activator: 2; NPR1 activator: 4; Neddyl inh conf: inactive

What do the screens show for `O=C(COCc1ccccc1)N1CC[C@H]2[C@H](CCCN2Cc2ccc(F)cc2)C1`?
NPR2 activator: 2; NPR1 activator: 4

Results for O=C(NCC1CCCO1)c1ccc2c3n(nc2c1)-c1ccccc1CO3 (configuration not stated) ?
NadD block: -4; Neddylation inh: 42*; NPR2 activator: 4; NPR1 activator: -1; Neddyl inh conf: inactive

Results for CC(=O)Nc1cccc(-c2cc(NC=O)c3ncc(-c4ccc(C(C)=O)cc4)n3c2)c1 ?
NadD block: -3; Neddylation inh: 42*; NPR2 activator: 5; NPR1 activator: 10; Neddyl inh conf: inactive

Results for Cc1c(C(=O)Nc2ccc(S(N)(=O)=O)cc2)oc2ccc(Cl)cc12 ?
NadD block: 9; Neddylation inh: 44*; NPR2 activator: -2; NPR1 activator: -7; Neddyl inh conf: inactive

What do the screens show for `COC(=O)c1cc2c(c3c4cc(OC)ccc4n(S(=O)(=O)c4ccc(F)cc4)c13)C(=O)N(Cc1ccccc1)C2`?
NPR2 activator: -1; NPR1 activator: 2

Results for Cc1cc(C)cc(C(=O)OCCCN(C)C2CN(Cc3cn(Cc4ccccc4C(F)(F)F)nn3)S(=O)(=O)C2)c1 (configuration not stated) ?
NPR2 activator: -3; NPR1 activator: -7

What do the screens show for `O=C(CCSC1=NCCCN1)c1ccc(F)cc1`?
NadD block: 2; Neddylation inh: -15; NPR2 activator: -1; NPR1 activator: 78*

How did COc1ccc(NC(=O)c2c[nH]c(=O)n(-c3ccc(C)c(C)c3)c2=O)c(OC)c1 do in these assays?
NadD block: -2; Neddylation inh: 64*; NPR2 activator: 8; NPR1 activator: -2; Neddyl inh conf: inactive

What do the screens show for `CN(c1ccccc1)S(=O)(=O)c1cccc(NC(=O)C2=NN(c3ccccc3)C(=O)CC2)c1`?
NadD block: 1; Neddylation inh: 45*; NPR2 activator: -4; NPR1 activator: -2; Neddyl inh conf: inactive

What do the screens show for `O=C(O)c1cccc(Nc2nc3ccccc3nc2NS(=O)(=O)c2ccc(F)cc2)c1`?
NadD block: -1; Neddylation inh: 21; NPR2 activator: -3; NPR1 activator: -1

Results for O=C(COc1ccccc1F)N1N=C(c2cccs2)CC1c1ccco1 (configuration not stated) ?
NadD block: -3; Neddylation inh: 47*; NPR2 activator: -3; NPR1 activator: 1; Neddyl inh conf: inactive

Results for Cc1ccc(NC(=O)CSc2nnc(-c3ccccc3F)n2-c2ccccc2)c(C)c1 ?
NPR2 activator: -13; NPR1 activator: -11

Results for CN1CCC(C(=O)N2CCCC(C(=O)c3ccc4c5c(cccc35)CC4)C2)CC1 (configuration not stated) ?
NadD block: -2; Neddylation inh: 41*; NPR2 activator: 0; NPR1 activator: -1; Neddyl inh conf: inactive

Results for CCOc1cc(NC(=O)c2ccco2)c(OCC)cc1NC(=O)CCc1ccccc1OC ?
NadD block: -8; Neddylation inh: 41*; NPR2 activator: 0; NPR1 activator: 2; Neddyl inh conf: inactive

What do the screens show for `O=C(NCCc1ccc(F)cc1)c1cc2ccccn2n1`?
NPR2 activator: 2; NPR1 activator: 0

Results for Cc1ccc(C)n1NC(=O)c1ccc(Cl)cc1 ?
NadD block: 9; Neddylation inh: 3; NPR2 activator: 10; NPR1 activator: 3

Results for O=C(CSc1ncnc2sc3c(c12)CCCCC3)NCc1ccco1 ?
NadD block: -2; Neddylation inh: -59; NPR2 activator: 0; NPR1 activator: -1

How did Cc1ccc([N+](=O)[O-])cc1N=Nc1c(C)[nH]n(C(N)=S)c1=O do in these assays?
NadD block: 6; Neddylation inh: -28; NPR2 activator: 0; NPR1 activator: 4
